MCF10A rerep = induces DNA re-replication in MCF 10a normal breast cells; MCF 10A DNA re-replication, Hoechst nuclear intensity, 48 h; Potency, µM (titrated, usually from 46.1 µM), without a hit: top-dose activity, positive = re-replication, usual class: activators; 2.9% of 350,000 active; AID 624296; further: potency means the concentration at half of the fitted maximal effect; % of control where 0% means no effect; nearly all actives have a fitted effect of over 50% in size
SW480 rereplic = inducers of DNA re-replication in SW480 colon cancer cells; SW480 DNA re-replication, Hoechst DNA content imaging, 48 h; Potency, µM (doses to about 46.1 µM), without a hit: top-dose re-replication activation, most hits filed as activators; 1.8% of 340,000 active; further: potency means the concentration at half of the fitted maximal effect; % of control where 0% means no effect; nearly all actives have a fitted effect of over 55% in size
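Compounds, transferred as 23 nL by pin tool, were incubated with cells for 48 hr; DNA content per nucleus was then quantified by Hoechst staining and fluorescence plate imaging.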
VP16 counter = inhibits Gal4-VP16 luciferase reporter, ROR gamma counter-screen | Drosophila S2 Gal4-VP16 UAS-luciferase, luminescence, 20 h | Potency, µM (doses to about 53.6 µM), inactives show at the highest dose activity, negative = inhibition, usual class: inhibitors | 3.5% of 310,000 active | AID 2546;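 further: Gal4-VP16 expression switched on by copper sulfate through the metallothionein promoter; potency means the concentration at half of the fitted maximal effect; on the % scale 0 is the no-effect control and ±100 the full control effect; nearly all actives have a fitted effect of over 50% in size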
RORg inh = ROR gamma (mouse) transcription inhibition | Drosophila S2 Gal4-RORgamma UAS-luciferase reporter, 20 h | Potency, µM (doses to about 53.6 µM), without a hit: top-dose activity change, negative = inhibition, hits mostly inhibitors | 5.4% of 310,000 active | AID 2551; further: potency means the concentration at half of the fitted maximal effect; on the % scale 0 is the no-effect control and ±100 the full control effect; nearly all actives have a fitted effect of over 60% in size
Target sequence (P51450 whole entry, looked up, the tested form may be a part): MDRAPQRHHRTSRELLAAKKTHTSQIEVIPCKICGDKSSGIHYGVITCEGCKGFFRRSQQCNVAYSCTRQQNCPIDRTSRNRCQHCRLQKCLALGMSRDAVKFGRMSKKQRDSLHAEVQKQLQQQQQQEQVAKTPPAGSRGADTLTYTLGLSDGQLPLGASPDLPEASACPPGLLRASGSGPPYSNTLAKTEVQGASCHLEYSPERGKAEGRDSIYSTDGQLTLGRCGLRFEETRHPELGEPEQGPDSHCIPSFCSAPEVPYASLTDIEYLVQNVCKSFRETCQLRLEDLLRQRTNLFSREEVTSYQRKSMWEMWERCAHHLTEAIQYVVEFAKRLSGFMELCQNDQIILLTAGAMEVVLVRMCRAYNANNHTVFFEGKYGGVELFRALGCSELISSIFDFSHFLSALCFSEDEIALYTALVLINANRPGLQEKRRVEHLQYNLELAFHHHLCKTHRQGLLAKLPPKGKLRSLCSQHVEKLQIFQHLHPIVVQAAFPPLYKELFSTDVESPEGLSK
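Compounds are pin-transferred onto Drosophila Schneider cells expressing a copper-inducible Gal4–ROR gamma transactivation domain fusion. After 1 hr, copper sulfate is added to 700 uM final; luciferase is read 20 hr later.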
IL-1B inflam inh = blocks inflammasome-driven IL-1 beta release | THP-1 LPS/ATP IL-1B secretion, AlphaLISA, 16 h; active compounds read low | activity change, % at 57.5 µM | 4.7% of 360,000 active | AID 743279; in the data active means activity change below about -50%; inconclusive means mostly about -30% to -49%; further: on the % scale 0 is the no-effect control and ±100 the full control effect
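THP-1 cells pretreated 1 hr with compounds (up to 57.5 uM final), then stimulated with LPS (250 ng/mL final) plus ATP (1.25 mM final); secreted IL-1B measured by AlphaLISA after 16 hr, decreased signal indicating inhibition.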
* hit, by the source's call; ? = inconclusive; / = no result shown; [ ] = dose if it differs, or a comment. Compounds with a hit are over-represented: about 11% of the library has one in this group of screens. Unless noted, the call rests on the fitted dose curve; in most records, active means well fitted curve in the direction sought with a large enough effect; inconclusive means small, poorly fitted or top-dose-only effect, or another doubt; inactive means no such curve, though single readings can be large; an effect the other way counts as inactive or inconclusive.

SMILES | MCF10A rerep | SW480 rereplic | VP16 counter | RORg inh | IL-1B inflam inh
O=C(c1ccc(-c2ccccc2Cl)o1)N1CCC1 | 1% | ? | / | / | -18
Cc1ccc(C(=O)N/C(=C\c2ccc(Br)cc2)c2nc(=S)[nH][nH]2)cc1 | -2% | -3% | ? | -44% | -79*
COc1cc(NS(=O)(=O)c2ccc(Nc3nc(-c4ccccn4)cs3)cc2)nc(OC)n1 | -2% | ? | 2% | -5% | 11
NNc1nc2c(F)cccc2s1 | ? | ? | ? | 16µM* | 5
COc1ccc(S(=O)(=O)N2CCN(CCOc3ccc(Br)cc3)CC2)cc1OC | 6% | 6% | / | / | -21
Cc1ccc(-c2cc(-c3n[nH]c(=S)o3)c3ccccc3n2)cc1 | ? | 1% | 4.5µM* | 7.1µM* | 17
CCC(=O)NC(=S)Nc1ccccc1C(=O)NC1CCCCC1 | 3% | 2% | ? | 28% | 0
COc1ccc(C2NC(=S)NC(C)=C2C(=O)Nc2ccccn2)cc1OC (configuration not stated) | ? | 5% | -2% | -13% | -5
COc1ccccc1CNC(=O)c1cc(-c2ccc(F)cc2OC)n[nH]1 | / | / | / | / | -51*
COc1ccccc1CNC(=O)[C@H](CCSC)NC(=O)[C@@H]1Cc2ccccc2CN1 | 16% | 7.3µM* | -4% | 23% | -7
CCOc1ccc(NC(=O)Nc2cccc(C(=O)O)c2)cc1 | 10% | -5% | 5µM* | 5µM* | -19
Oc1c(N=NC(=S)Nc2ccccc2F)c2ccccc2n1Cc1ccccc1 | ? | 1% | 3.5µM* | 2.8µM* | -8
O=C(Nc1ccc(Oc2ccccc2)cc1)c1csc([C@@H]2C[C@H](O)[C@@H](CO)O2)n1 | / | / | / | / | 64
CCOC(=O)c1[nH]c2ccc(F)cc2c1NC(=O)C(C)N1CCc2cc(OC)c(OC)cc2C1 (configuration not stated) | 7.3µM* | 16µM* | -3% | 8% | 0
CC1=Cc2ccccc2C(C#N)N1C(=O)c1ccccc1 (configuration not stated) | ? | ? | 13µM* | ? | 23
Cc1ccc(S(=O)(=O)Oc2ccccc2/C=N/NC(N)=S)cc1 | ? | 38% | ? | ? | 16
COc1ccc(NC(=S)N(CCC(C)C)C(C)c2ccncc2)cc1 (configuration not stated) | 10% | -5% | ? | ? | -26
C#CCOCCOCCOCCNc1nc(N2CCN(C(=O)[C@H](CCCN=C(N)N)n3cc(C(N)[C@@H](C)CC)nn3)CC2)nc(N2CCN(C(=O)[C@H](CCC(=O)O)n3cc([C@@H](N)CO)nn3)CC2)n1 (some centres not stated) | -4% | 3% | / | / | 50
CCOc1cc(CNc2ccc(N3CCOCC3)cc2)cc(Br)c1OCC | ? | ? | -18% | 166% | ?
COC(=O)c1cccc(NC(=O)CSc2nnc(-c3ccco3)o2)c1 | 0% | -6% | 1% | -31% | 12
CN1/C(=C\C(=S)NC(=O)c2ccccc2Cl)C(C)(C)c2ccccc21 | ? | -2% | 20µM* | 7.9µM* | -54*
COc1ccc(-c2ccc3ccccc3n2)cc1 | -5% | -9% | ? | ? | 93
CC1=NOC(=O)/C1=C\c1ccc2c(c1)OCO2 | ? | ? | 3% | 3% | -96*
CS(=O)(=O)N(CC(=O)NCc1ccccc1Cl)C1CCCCC1 | -10% | 21µM* | -5% | ? | 1
CC(C)CO/N=C1/C[C@@H](O)[C@@H](O)[C@@H]2[C@@H]3C(=O)N(C(C)(C)C)C(=O)[C@H]3CC[C@@H]12 | / | / | -6%[10 µM] | -1%[10 µM] | /
O=C(CNc1cc(S(=O)(=O)N2CCOCC2)ccc1NCC1CCCO1)Nc1ccc(C(F)(F)F)cc1 (configuration not stated) | -4% | ? | / | / | -62*
O=C(Nc1ccncc1)c1cc(-c2cccc(Br)c2)nc2ccccc12 | 16µM* | 8% | / | / | -78*
Cc1ccc(CSc2nc3ccsc3c(=O)n2Cc2ccccn2)cc1 | ? | 9% | -2% | 85% | ?
O=C(NC(=S)NCc1ccc2c(c1)OCO2)c1ccccc1 | -1% | -5% | 18µM* | 20µM* | -4
CN(C)S(=O)(=O)c1ccc(NC(=O)CN2C(=O)NC3(CCCC3)C2=O)cc1 | -2% | -5% | -6% | -1% | 10

Screens deposited in PubChem by National Center for Advancing Translational Sciences (NCATS).
